Measured values published in PubChem BioAssay (EPA / NIEHS).
Several values for one entry are separate records, joined by “and”; a condition that tells them apart may be missing. Equal entries are not always repeated. Results filed as inconclusive are left out. Some compounds were tested as several samples or in several runs, with calls that do not always agree. Activity calls are given as the source filed them. The calls were made as follows, unless noted: active = hit-call score of the fitted dose curve at least 0.9, where 1 is the maximum; inactive = score below 0.9.

Tests used:
[1] = biological target: Ratio of Nucleoli Translocation and Cytoplasm, AR (gene 367) (UniProt P10275); test: UPITT_HCI_U2OS_AR_TIF2_Nucleoli_Cytoplasm_Ratio_Antagonist: University of Pittsburgh U2OS Androgen Receptor-Transcriptional Intermediary Factor 2 (AR-TIF2) Antagonism High Content Imaging Assay for Ratio of Nucleoli Translocation and Cytoplasm (AID 2283999; active = hit-call score of the fitted dose curve at least 0.9, where 1 is the maximum;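 also: antagonists lower the DHT-driven ratio of nucleolar to cytoplasmic red signal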)
Outline: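 Compounds were added to U2OS cells carrying red-fluorescent AR and green-fluorescent TIF2, first at 20 uM, with hits confirmed in triplicate and titrated from 0.195 to 50 uM. Nucleolar versus cytoplasmic AR-RFP fluorescence was then quantified by imaging, with analysis relative to DHT.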

[2] = CCTE_Shafer_MEA_acute_spike_number: CCTE's Neural Acute Assay for Total Number of Spikes, Shafer Lab (AID 2284008);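 as to AC50: curve fitted for decrease in spike count so AC50 reflects inhibitors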
Outline: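 Rat cortical cultures, DIV 13/15, 37 C. 40 min baseline rec, cpd 0.03-40 uM, 40 min post-dose rec. Band-pass 300-5000 Hz, spike threshold 8x rms; % change in spike count per well, DMSO neg ctrl, loss-of-signal fit.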

[3] = CCTE_Shafer_MEA_acute_firing_rate_mean: CCTE's Neural Acute Assay for Mean Firing Rate, Shafer Lab (AID 2284009);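 also: analyzed for loss of signal so actives lower firing rate relative to DMSO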
Outline: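 Rat cortical neuron cultures matured to DIV 13 or 15, equilibrated 20 min at 37 C, then recorded 40 min for baseline. Compound (0.03-40 uM) added and a further 40 min recorded; percent change in mean firing rate calculated per well.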

[4] = CCTE_Harrill_HTTr_Viability_MCF7: CCTE's 6-hour Cell Viability Assessment for the High-Throughput Transcriptomics (HTTr) Platform, in MCF-7 cells cultured in DMEM + 10% fetal bovine serum, Harrill Lab (AID 2284010)
Outline: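 Read-out is propidium iodide gain of signal by high-content imaging, reflecting membrane integrity loss. Measurements are taken 6 h after dosing, eight concentrations per chemical, with DMSO serving as baseline for bidirectional curve fitting.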

[5] = CCTE_Harrill_HTTr_Apoptosis_MCF7: CCTE's 6-hour Apoptosis Assessment for the High-Throughput Transcriptomics (HTTr) Platform, in MCF-7 cells cultured in DMEM + 10% fetal bovine serum, Harrill Lab (AID 2284011)
Outline: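 Read-out: CellEvent Caspase 3/7 Green signal by high content imaging, gain-of-signal indicating apoptosis. MCF-7 cells, DMEM + 10% FBS, eight-point dilution series, 6 h exposure. Curves fitted bidirectionally relative to DMSO negative control.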

[6] = CCTE_Simmons_MITO_basal_resp_rate: CCTE's HepG2 Seahorse XF Respirometric Screening Assay at Basal Respiratory State, Simmons Lab (AID 2284001); details: actives raise or lower the signal
Outline: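 Basal-phase OCR of HepG2 cells on a Seahorse XF96, analysed by bidirectional fit relative to DMSO vehicle; chemicals at 7 concentrations, 125 nM–100 uM final; three biological replicates; fenpyroximate and 2,4-dinitrophenol positive controls.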

[7] = CCTE_Simmons_MITO_max_resp_rate: CCTE's HepG2 Seahorse XF Respirometric Screening Assay at Maximal Respiratory State [uncoupled], Simmons Lab (AID 2284002); details: actives raise or lower the signal
Outline: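 HepG2, Seahorse XF96, maximal OCR post-FCCP. Cpd 125 nM–100 uM final (7 conc), n=3 biological. Kinetic reads every 6 min (3 min mix/3 min measure) over 72 min; fit bidirectional vs DMSO.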

[8] = CCTE_Simmons_MITO_inhib_resp_rate: CCTE's HepG2 Seahorse XF Respirometric Screening Assay at Inhibited Respiratory State [full ETC block], Simmons Lab (AID 2284006); details: actives raise or lower the signal
Outline: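 Seahorse respirometry, HepG2, 72 min total, 6-min mix/measure cycles. Cpd 125 nM–100 uM final ×7, n=3 biological. Sequential FCCP, rotenone/antimycin A; inhibited-respiration OCR, bidirectional fit vs DMSO.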

[9] = CCTE_Simmons_MITO_viability: CellTiter-Glo Viability Assessment for CCTE's HepG2 Seahorse XF Respirometric Screening Assay [post-hoc], Simmons Lab (AID 2284007; active = hit-call score of the fitted dose curve at least 0.9, where 1 is the maximum;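 as to AC50: cells exposed to chemical for 90 min before the ATP read; actives lower ATP signal relative to DMSO baseline meaning reduced viability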)
Outline: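 Cytotoxicity readout: ATP quantitation via luciferase in HepG2 cells treated 90 min with seven titrated concentrations (125 nM to 100 uM, final). Curves fitted relative to DMSO negative control, three biological replicates per concentration.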

[10] = biological target: Nucleoli Translocation, AR (gene 367) (UniProt P10275); test: UPITT_HCI_U2OS_AR_TIF2_Nucleoli_Agonist: University of Pittsburgh U2OS Androgen Receptor-Transcriptional Intermediary Factor 2 (AR-TIF2) Agonism High Content Imaging Assay for Nucleoli Translocation (AID 2283998; active = hit-call score of the fitted dose curve at least 0.9, where 1 is the maximum)
Outline: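 RFP-AR / GFP-TIF2 cells; cpds diluted in serum-free medium; single-point screen 20 uM final (0.2% DMSO), actives confirmed in triplicate; conc-response 0.195–50 uM final (0.5% DMSO). Readout: nucleolar red fluorescence, positive direction vs DMSO.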

Measured: AC50

Ratio of Nucleoli Translocation and Cytoplasm, AR (gene 367), sequence (P10275 whole entry, looked up): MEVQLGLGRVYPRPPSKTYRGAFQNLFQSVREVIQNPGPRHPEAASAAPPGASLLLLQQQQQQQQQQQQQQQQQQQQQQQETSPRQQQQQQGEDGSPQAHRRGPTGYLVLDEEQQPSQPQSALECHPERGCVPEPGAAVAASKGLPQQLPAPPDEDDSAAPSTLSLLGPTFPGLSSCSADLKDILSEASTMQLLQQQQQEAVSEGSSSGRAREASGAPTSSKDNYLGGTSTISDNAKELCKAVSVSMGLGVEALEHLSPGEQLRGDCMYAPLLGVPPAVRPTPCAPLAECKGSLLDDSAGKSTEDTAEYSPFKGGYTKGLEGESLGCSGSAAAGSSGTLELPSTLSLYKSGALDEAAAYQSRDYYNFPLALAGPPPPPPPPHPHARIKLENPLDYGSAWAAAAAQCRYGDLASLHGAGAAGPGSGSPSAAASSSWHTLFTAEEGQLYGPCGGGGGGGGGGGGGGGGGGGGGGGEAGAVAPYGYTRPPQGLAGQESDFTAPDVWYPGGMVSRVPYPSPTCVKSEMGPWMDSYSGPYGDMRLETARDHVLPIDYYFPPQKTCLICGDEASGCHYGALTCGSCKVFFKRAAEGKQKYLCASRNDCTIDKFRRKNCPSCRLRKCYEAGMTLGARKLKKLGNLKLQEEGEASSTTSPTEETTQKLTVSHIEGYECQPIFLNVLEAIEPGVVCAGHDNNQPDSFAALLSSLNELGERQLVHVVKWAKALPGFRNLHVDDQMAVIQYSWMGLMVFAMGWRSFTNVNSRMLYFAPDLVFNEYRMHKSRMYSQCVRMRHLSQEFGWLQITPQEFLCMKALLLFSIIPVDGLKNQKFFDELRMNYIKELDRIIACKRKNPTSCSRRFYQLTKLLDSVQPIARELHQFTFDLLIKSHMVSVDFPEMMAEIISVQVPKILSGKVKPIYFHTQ
Nucleoli Translocation, AR (gene 367), sequence (P10275 whole entry, looked up): as above

CC1(C)C(C=C(Cl)Cl)C1C(=O)OCc1cccc(Oc2ccccc2)c1 (stereo unspecified)
inactive: [1] | [2] | [3] | [4] | [5]

C=CCOC(Cn1ccnc1)c1ccc(Cl)cc1Cl (stereo unspecified)
active: [6] 24.3 µM | [7] 38.2 µM | [2] 6.09 µM | [3] 6.09 µM
inactive: [8] | [9] | [4] | [5]

CCCCOC(=O)C(C)Oc1ccc(Oc2ccc(C(F)(F)F)cn2)cc1 (stereo unspecified)
inactive: [6] | [7] | [8] | [9] | [4] | [5]

CCCOC(=O)c1ccc(C(=O)OCCC)nc1
inactive: [10] | [1] | [4] | [5]

CCCCC(CC)COC(=O)c1ccccc1C(=O)O (stereo unspecified)
active: [6] 3.97 µM
inactive: [7] | [8] | [9] | [4] | [5]

Cc1nn(C)c(Oc2ccccc2)c1C=NOCc1ccc(C(=O)OC(C)(C)C)cc1
inactive: [10] | [1] | [8] | [9] | [4] | [5]
active: [6] 1.15 µM and 1.55 µM | [7] 884 nM and 948 nM | [9] 2.81 µM | [2] 0.00424 µM | [3] 0.00449 µM

CC(=O)[C@H]1CC[C@H]2[C@@H]3CCC4=CC(=O)CC[C@]4(C)[C@H]3CC[C@]12C
active: [6] 10.1 µM | [7] 13.4 µM
inactive: [8] | [9] | [4] | [5]

CCCCOCCOCCOCc1cc2c(cc1CCC)OCO2
inactive: [1] | [4] | [5]

CC(C)(c1ccc(O)cc1)c1ccc(O)cc1
active: [10] 73.3 µM | [6] 18.9 µM and 24.7 µM | [7] 37.1 µM and 34.8 µM | [2] 5.7 µM | [3] 5.7 µM
inactive: [1] | [8] | [4] | [5]

CN(C)C(=O)Nc1ccc(Cl)c(Cl)c1
inactive: [1] | [4] | [5]

CCOC(=O)C(C)Oc1ccc(Oc2nc3ccc(Cl)cc3o2)cc1 (stereo unspecified)
inactive: [1] | [4] | [5]

Oc1ccc(C(c2ccc(O)cc2)C(Cl)(Cl)Cl)cc1
active: [6] 18.8 µM | [7] 21.7 µM | [2] 4.04 µM | [3] 4.04 µM
inactive: [8] | [4] | [5]

CC(=O)S[C@@H]1CC2=CC(=O)CC[C@]2(C)[C@H]2CC[C@@]3(C)[C@@H](CC[C@@]34CCC(=O)O4)[C@H]12
inactive: [1] | [4] | [5]

COC(=O)CSc1cc(N=c2sc(=O)n3n2CCCC3)c(F)cc1Cl
inactive: [10] | [1] | [4] | [5]

C[C@]12CC[C@@H]3c4ccc(O)cc4C[C@@H](CCCCCCCCCS(=O)CCCC(F)(F)C(F)(F)F)[C@H]3[C@@H]1CC[C@@H]2O (stereo partly specified)
inactive: [10] | [4] | [5]

CCCN(CCC)C(=O)SCC
inactive: [10] | [4] | [5]

CCCCC(CC)CN1C(=O)C2C3C=CC(C3)C2C1=O (stereo unspecified)
inactive: [8] | [9] | [4] | [5]
active: [6] 25.3 µM | [7] 32.1 µM | [2] 30.1 µM | [3] 30.1 µM

C#CCOC(=O)[C@@H](C)Oc1ccc(Oc2ncc(Cl)cc2F)cc1
inactive: [2] | [3] | [4] | [5]

S=C([S-])NCCNC(=S)[S-].[Mn+2]
inactive: [4] | [5]

CCOC(=O)c1ccc(O)cc1
inactive: [4] | [5]

COC(=O)c1ccc(I)cc1S(=O)(=O)NC(=O)Nc1nc(C)nc(OC)n1
inactive: [4] | [5]

O=C(O)c1ccccc1
inactive: [2] | [3] | [4] | [5]

OB(O)O
inactive: [2] | [3] | [4] | [5]

CCC(O)=C1C(=O)CC(C(=O)O)CC1=O (stereo unspecified)
inactive: [4] | [5]

CCC(C)OC(=O)N1CCCCC1CCO (stereo unspecified)
inactive: [4] | [5]

c1ccc(Nc2ccccc2)cc1
inactive: [4] | [5]

CCCCCOC(=O)COc1cc(N2C(=O)C3=C(CCCC3)C2=O)c(F)cc1Cl
inactive: [4] | [5]

c1ccc2[nH]c(-c3cscn3)nc2c1
inactive: [4] | [5]

CCCN(CCC)c1c([N+](=O)[O-])cc(C(F)(F)F)c(N)c1[N+](=O)[O-]
inactive: [2] | [3] | [5]
active: [4] 68.1 µM

C[C@]12C[C@H](O)[C@H]3[C@@H](CCC4=CC(=O)CC[C@@]43C)[C@@H]1CC[C@@H]2C(=O)CO
active: [6] 42 µM
inactive: [7] | [9] | [4] | [5]

CCOC(=O)C(C)Oc1ccc(Oc2cnc3cc(Cl)ccc3n2)cc1 (stereo unspecified)
inactive: [4] | [5]

CCCCCCC(C)OC(=O)COc1nc(F)c(Cl)c(N)c1Cl (stereo unspecified)
inactive: [4] | [5]

CCCOC(=O)NCCCN(C)C
inactive: [4] | [5]

N[C@@H](Cc1cc(I)c(Oc2ccc(O)c(I)c2)c(I)c1)C(=O)O
active: [6] 6.61 µM
inactive: [7] | [8] | [4] | [5]

COCCO
inactive: [4] | [5]

CCNc1nc(N)nc(Cl)n1
inactive: [2] | [3] | [4] | [5]

CCN(Cc1c(F)cccc1Cl)c1c([N+](=O)[O-])cc(C(F)(F)F)cc1[N+](=O)[O-]
inactive: [4] | [5]

S=C(S)NCCNC(=S)S.[Mn+2].[S-]C([S-])=NCCN=C([S-])[S-].[Zn+2]
inactive: [4] | [5]

O=C(Nc1ccc([N+](=O)[O-])cc1Cl)c1cc(Cl)ccc1O
inactive: [4] | [5]
active: [6] 1.57 µM | [7] 0.928 µM | [8] 1.36 µM | [2] 0.115 µM | [3] 0.114 µM

CC(C)(C)[C@@H](O)[C@@H](Cc1ccc(Cl)cc1)n1cncn1
inactive: [2] | [3] | [4] | [5]

COC(=O)c1ccccc1C(=O)O
inactive: [2] | [3] | [4] | [5]

C#C[C@]1(O)CC[C@H]2[C@@H]3CCC4=CC(=O)CC[C@@H]4[C@H]3CC[C@@]21CC
inactive: [4] | [5]

CCN(CC)C(=O)c1cccc(C)c1
inactive: [4] | [5]

COc1c(Cl)ccc(Cl)c1C(=O)O
inactive: [4] | [5]
